From PubChem
NADH enzymes = inhibitors of enzymes used to reach an NAD/NADH endpoint. IC50, µM (series often up to 10 µM), without a hit: at the top dose inhibition. coupled PK/LDH NADH assays, four targets. 65,000 compounds, 0.02% hits;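 active = single-dose screening hits from any of four coupled enzyme assays that gave an IC50 when retested across doses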;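 also: the DPM-DC format reads NADH fluorescence rather than 340 nm absorbance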
Fluor 339 460 = intrinsic fluorescence of library compounds, ex339/em460 – biochemical, MLSMR library, data from DPM-DC assay, artefact control, profiling panel; AID 709; compound autofluorescence, ex339/em460 nm, NADH buffer; stronger effect = higher value; 1 = no-compound wells, NADH background; 65,000 compounds, 5.5% hits; fluorescence fold increase at 10 µM;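 active = at 10 µM, mean starting fluorescence two-fold or more over control wells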;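 also: signal is the first read of a kinetic run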
DPM-DC inhibit = inhibitors of Streptococcus pneumoniae diphosphomevalonate decarboxylase | calls only at 10 µM | purified DPM-DC, PK/LDH coupled NADH fluorescence | 65,000 compounds, 0.49% hits | AID 556;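 active = the 320 compounds with the highest percent inhibition in the single-dose primary screen, excluding strongly autofluorescent ones, cut at about 32% in these data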;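 also: kinetic rate of NADH fluorescence loss reporting ADP formed by the decarboxylase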
Spn MK inh = S. pneumoniae mevalonate kinase inhibition. purified MK, PK/LDH-coupled NADH absorbance 340 nm. inhibition, % at 10 µM. 65,000 compounds, 0.48% hits. AID 555;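 active = ranked among the strongest by inhibition in the single 10 µM screen, a fixed top-ranked set picked for dose follow-up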
PMK inhibit = blocks S. pneumoniae phosphomevalonate kinase; purified PMK, PK/LDH-coupled NADH absorbance 340 nm; inhibition, % at 10 µM; 65,000 compounds, 0.49% hits;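 active = top-ranked compounds by inhibition in the single 10 µM screen, taking a fixed number of the strongest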;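 also: 0% = full reaction with DMSO carrier and 100% = background rate without enzyme reaction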
Abs 340nm = compounds absorbing at 340 nm; compound absorbance at 340 nm, fold over control; fold change at 10 µM; 65,000 tested, under 10 active; AID 708;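 active = at 10 µM dose, initial 340 nm absorbance at least 2 fold that of control wells; inactive = change under 2 fold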;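 also: initial absorbance extrapolated from kinetic A340 decline of NADH oxidation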
Starred values were filed as active, the others as inactive; i = inactive; . = no result given; + = active, no number; [ ] = remark or other dose. The list is not random: actives were taken first. Their share in the collection is about 6.3%.

SMILES | NADH enzymes | Fluor 339 460 | DPM-DC inhibit | Spn MK inh | PMK inhibit | Abs 340nm
C=CCn1cnc2c(c1=O)c1nc3ccccc3nc1n2Cc1ccccc1 | 15% | 3* | i | 7 | 15 | 1
O=C(NCCC1=CCCCC1)C1CCN(S(=O)(=O)c2cccc3nsnc23)CC1 | 4% | 1.1 | i | 9 | 9 | 1
Cn1c(=O)c2c(nc(CN3CCC(C(N)=O)CC3)n2CCCc2ccccc2)n(C)c1=O | 7% | 1.2 | i | 9 | 12 | 1
CCCOc1ccc(C2c3c(oc4cc(C)c(C)cc4c3=O)C(=O)N2CCCN(C)C)cc1OCC (stereo not given) | 3% | 1.1 | i | 5 | 3 | 1.1
Cc1cccn2c(=O)c3cc(C(=O)NCC4CCCO4)c(=N)n(Cc4cccnc4)c3nc12 (stereo not given) | 8% | 3.7* | . | 9 | 6 | 1
CC1CC(C)CN(c2oc(-c3ccco3)nc2C#N)C1 (stereo not given) | 16% | 2.2* | . | 22 | 9 | 1.1
CCc1c(C)nc(SCC(=O)CC(=O)OC(C)C)c(C#N)c1C | 11% | 2.2* | i | 12 | 11 | 1
O=C(Nc1ccc2oc(-c3ccncc3)nc2c1)c1ccccc1F | 15% | 3.7* | . | 14 | 16 | 1.1
CCCC(=O)N1CCN(c2nc(CC(C)C)c3c(c2C#N)CCC3)CC1 | 5% | 2.2* | . | 9 | 1 | 1
COC(=O)c1[nH]c2ccc(C)cc2c1NC(=O)CN1CCN(Cc2ccccc2)CC1 | 12% | 2.9* | i | 12 | 0 | 1.1
Nc1nncn1C(=O)CCCN1C(=O)c2ccccc2C1=O | 4% | 1.1 | i | 5 | 7 | 1
COc1cc2c(cc1OC)CN(Cc1ccc(OC)c(C)c1OC)CC2 | 15% | 1.1 | i | 46* | 0 | 1.1
Cn1c(=O)[nH]c(=O)c2c1nc(N1CCOCC1)n2CCSc1ncccn1 | 2% | 1.1 | i | 0 | 5 | 1
Nc1ccc(-c2nc3c(Cl)cc(N)cc3[nH]2)cc1 | 15% | 4.9* | . | 11 | 18 | 1.3
COc1ccc(C2C=C(c3ccc(Br)cc3)Nc3nc(N4C(=O)CCC4=O)nn32)cc1 (stereo not given) | 6% | 3.9* | . | 3 | 8 | 1.1
O=C(O)c1cccc(N2CCCC2)c1 | 12% | 5* | . | 6 | 18 | 1
O=C(Cn1cnc2ccccc21)Nc1cc(C(F)(F)F)ccc1N1CCOCC1 | 5% | 1.1 | i | 0 | 14 | 1
O=C(O)c1cc(-c2ccncc2)nc2ccc(S(=O)(=O)N3CCOCC3)cc12 | 3% | 1.1 | i | 0 | 8 | 1.1
Cc1ccc(-c2csc3n[nH]c(=S)n23)cc1 | 31% | 1 | i | 88* | 2 | 1
CCOc1cc(S(=O)(=O)NCCc2cccc(C)c2)c(OCC)cc1-n1cnnn1 | 8% | 3.7* | . | 4 | 11 | 1
CCOC(=O)c1sc2nc(SCC(=O)NCc3ccco3)n(Cc3ccccc3)c(=O)c2c1C | 5% | 1.7 | + | 5 | 4 | 1
COC(=O)c1[nH]c2ccc(C)cc2c1NC(=O)Nc1ccccc1OC | 10% | 2.6* | i | 10 | 10 | 1.1
O=C(Nc1ccc(N2CCOCC2)cc1)Nc1ccc2nc(-c3ccco3)c(-c3ccco3)nc2c1 | 3% | 1.1 | i | 3 | 0 | 1
CCc1ccc(NC(=O)c2cnc3scc(C)n3c2=O)cc1 | 26% | 1.2 | + | 14 | 4 | 1.2
CC(C)Cn1nc(NC(=O)C(C)(C)C)c2cc3ccccc3nc21 | 6% | 1.7 | i | 0 | 5 | 1
SMILES | NADH enzymes | Fluor 339 460 | DPM-DC inhibit | Spn MK inh | PMK inhibit | Abs 340nm
CC(C)n1c(SCc2ccc(Cl)cc2)nc2c1c(=O)[nH]c(=O)n2C | 7% | 1.1 | i | 9 | 11 | 1
COc1cccc(-c2cn3nc4c(nc3n2)CCCC4)c1 | 11% | 2.6* | i | 6 | 11 | 1
O=C(O)C1CCN(C(=O)COc2ccc3c4c(c(=O)oc3c2)CCC4)CC1 | 18% | 3.2* | i | 14 | 16 | 1.1
Cc1cc(NC(=O)CSc2nnc3c(C)cc4cc5c(cc4n23)OCO5)no1 | 9% | 1.7 | i | 9 | 11 | 1
COc1ccc(C2C=C(c3ccc(Cl)cc3)Nc3nc(NC(C)=O)nn32)cc1 (stereo not given) | 1% | 2.3* | . | 0 | 2 | 1.1
Cc1cc(C)n(CC(=O)n2c3c(c4ccccc42)CCCC3)n1 | 4% | 0.65 | i | 2 | 8 | 1
O=C(c1cc2c(s1)-c1ccccc1OC2)N1CCN(c2ccccn2)CC1 | 4% | 2.1* | . | 7 | 0 | 1.1
c1cncc(CNc2c3c(nc4nnnn24)CCCC3)c1 | 2% | 1.1 | i | 7 | 0 | 1.1
CCOC(=O)C1CCCN(C(=O)c2cnn3c(C(F)(F)F)cc(-c4ccccc4)nc23)C1 (stereo not given) | 2% | 1.5 | i | 6 | 0 | 1.1
Cc1cccc(NC(=O)c2ccc(S(=O)(=O)N3CCCCC3)cc2)n1 | 3% | 1.1 | i | 0 | 10 | 1
CCCOC(=O)c1cc(=O)[nH]c2ccccc12 | 6% | 2.3* | i | 0 | 11 | 1
CCCc1nc(N2CCCC2)c(C#N)c2c1CCCC2 | 7% | 2.1* | i | 20 | 0 | 1
COc1ccccc1NC(=O)C1=C(C)Nc2nc(-c3cccs3)nn2C1c1cccnc1 (stereo not given) | 6% | 1.1 | i | 4 | 13 | 1
NC(=O)NC(=O)CSc1cccc(C(F)(F)F)c1 | 4% | 1 | i | 9 | 16 | 1
O=C(O)c1cc(-c2ccco2)[nH]n1 | 2% | 1.1 | i | 1 | 6 | 1
Cc1cc(N2CCOCC2)nc2ccc(NC(=O)CCC(=O)N3CCCC(C)C3)cc12 (stereo not given) | 7% | 4.8* | . | 7 | 6 | 1.1
CCOC(=O)c1ccc2c(c1)NC(=O)C(N1CCN(c3ccc(OC)cc3)CC1)S2 (stereo not given) | 3% | 1 | i | 8 | 0 | 1.1
COc1cc(-c2nnc(SCC(=O)c3ccccc3)o2)cc(OC)c1OC | 5% | 1.1 | i | 0 | 14 | 1
Nc1c(S(=O)(=O)c2cccs2)c2nc3ccccc3nc2n1CC1CCCO1 (stereo not given) | 4% | 3* | . | 9 | 10 | 1
COc1ccc(C(=O)O)cc1S(=O)(=O)NCCCN1CCCC1=O | 5% | 1.1 | i | 3 | 12 | 1
CCOC(=O)c1cc2c(=O)n3ccccc3nc2n(Cc2ccccc2Cl)c1=N | 1% | 2.3* | . | 0 | 1 | 1
CC(=O)Nc1ccc(C2NC(=O)c3ccccc3O2)cc1 (stereo not given) | 2% | 1.2 | i | 2 | 5 | 1.1
S=c1[nH]nc(CSc2nc3ccccc3s2)o1 | 9% | 1 | i | 9 | 15 | 1
O=C(CSc1nc2ccccc2nc1SCC(=O)N1CCOCC1)N1CCOCC1 | 1% | 1 | i | 0 | 0 | 1.1
CC1=C(C(=O)OC(C)C)C(c2ccc(Br)s2)NC(=O)N1C (stereo not given) | 9% | 1 | i | 5 | 19 | 1
